The panel holds about 79,000 compounds, 15% with a hit somewhere; the sample as a whole holds those more often. A number with no mark means an inactive call. Active and inactive are the calls of the source. Cut-off read from the data, not from the text of the source: active = growth inhibition above about 70%; inactive = the rest.

The first test is described as follows: NCI Yeast Anticancer Drug Screen. Data for the bub3 strain (AID 167). To be noted: S. cerevisiae bub3 mutant strain, at 50.0 µM, hits give high values. Summed up: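 Growth of a checkpoint-deficient yeast mutant is measured after compound exposure. Values represent inhibition relative to vehicle.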
Consider `Cc1cn(C2CC(Br)C(COC(c3ccccc3)(c3ccccc3)c3ccccc3)O2)c(=O)[nH]c1=O` (stereo not drawn), for which the growth inhibition is 96.2% (active).

For the molecule `CC1CCN(CCOC(=O)C(c2ccccc2)C2C=CCCC2)C1` (stereo not drawn), the growth inhibition was 36.5%.

Turning to `C=CC(c1ccccc1)[C@@]1(OC(C)=O)C(=O)C(=O)OC1C1COC(C)(C)O1` (stereo partly drawn), the growth inhibition was 85.1% (active).

Regarding `CC(C)S(=O)(=O)ON1C(=O)c2ccc(N(C)C)cc2C1=O`, the growth inhibition was 73.4% (active).

Consider `CCCC(Sc1ccccc1)c1ccccc1NC(C)=O` (stereo not drawn), for which the growth inhibition is 45.6%.

As to `Oc1c(C(Nc2ccccn2)c2ccccc2)ccc2cccnc12` (stereo not drawn), the growth inhibition is 94.4% (active).

For `CC(=O)NC1=C(Cl)C(=O)c2ccccc2C1=O`, the growth inhibition was 99.4% (active).

`CC1OC(c2ccc3c(c2)OCO3)OC1C` (stereo not drawn): the growth inhibition is 25%.

For `CN(C)CC(CN1CCCC1)C(=O)c1ccccc1` (stereo not drawn), the growth inhibition was 65.5%.

For the molecule `O=S(=O)(O)c1ccc2c(c1)C1C(C3C2C2(Cl)C(Cl)=C(Cl)C3(Cl)C2(Cl)Cl)C2(Cl)C(Cl)=C(Cl)C1(Cl)C2(Cl)Cl` (stereo not drawn), the growth inhibition is 88.6% (active).

For `Cc1cc(Cl)nc2ccc(Cc3ccc4nc(Cl)cc(C)c4c3)cc12`, the growth inhibition was 23.4%.

Take `CC1CCC2(C)C(CC=C(C=O)C2(O)C=O)C12CO2` (stereo not drawn): the growth inhibition is 93.8% (active).

On to `Cc1c(C)c(C)c(C(=O)c2ccccc2C(=O)NCCSC(C)(C)C)c(C)c1C`, for which the growth inhibition was 82.4% (active).

Consider `O=[N+]([O-])C(=C1Nc2ccccc2N1)C(Cl)=C(Cl)Cl`, for which the growth inhibition is -2.55%.

Turning to `CCCCNc1ccc(C(=O)OC2CCN(C)CC2)c(Cl)c1`, the growth inhibition is 96.3% (active).

Turning to `CC(C)(C)OC(=O)c1ccc(NCC2=C(Br)C(=O)C=CC2=O)cc1`, the growth inhibition was 80.8% (active).

As for `N#CC(c1ccc(Cl)cc1)c1ccc([N+](=O)[O-])cc1` (stereo not drawn), the growth inhibition is 64.3%.

As to `O=C(CC(=O)c1ccccc1NC1=Cc2ccccc2C(=O)C1=O)C(=O)NC1=C(Cl)C(=O)c2ccccc2C1=O`, the growth inhibition was 84.9% (active).

In the case of `O=S(=O)(Nc1ccc2c3c(cccc13)C=C2)c1ccccc1`, the growth inhibition is 63.4%.

As for `CC(=O)c1cccc(NC(=O)C(=O)NNc2n[nH]c(=S)n2N)c1`, the growth inhibition was 92.8% (active).

For the molecule `Nc1ncc(C(=O)c2ccccc2)cc1[N+](=O)[O-]`, the growth inhibition was -2.9%.

`COc1ccc2cc(C3CCCC3(C)CC(=O)O)ccc2c1` (stereo not drawn): the growth inhibition is 3.85%.

As for `CNc1ccc(N=O)cc1`, the growth inhibition was 89.2% (active).

Consider `S=c1sc2nc(Cl)nc(Cl)c2s1`, for which the growth inhibition was 87.4% (active).

In the case of `CC(=O)O/C=C1\c2ccccc2CCC1c1ccc2ccccc2c1` (stereo not drawn), the growth inhibition was 27.9%.

For the molecule `CC1(C)C2CCC(C2)C1OC(=O)c1ccccc1C(=O)O` (stereo not drawn), the growth inhibition was 71% (active).

With `Cc1cc(=O)oc2c3c(ccc12)OC(c1ccc(Br)cc1)CC3=O` (stereo not drawn), the growth inhibition was -3%.

Take `Cc1cc(N(CCOS(C)(=O)=O)CCOS(C)(=O)=O)ccc1C=Nc1cccc(Cl)c1`: the growth inhibition is 29.7%.

For the molecule `CN(C)CCOc1cc2c(c3ccccc13)-c1ccccc1C2O` (stereo not drawn), the growth inhibition was 34.5%.

Regarding `NC(=S)C(=Nc1ccccc1F)Nc1ccccc1F`, the growth inhibition was 32.9%.

For `CCCCOc1ccc(NC(=S)Nc2ccc(OCCN(CC)CC)cc2)cc1`, the growth inhibition was 71% (active).

For `CC1CCN(CC(=O)N2c3ccccc3Sc3cc4ccccc4cc32)CC1`, the growth inhibition was -3.9%.

As for `CC(C)C1COC(c2ccc3ccccc3c2-c2c(O[Si](C)(C)C(C)(C)C)ccc3ccccc23)=N1` (stereo not drawn), the growth inhibition is 91.3% (active).

Turning to `CN(C)c1ccc(/C=C(\C#N)c2cccc(Cl)c2)cc1`, the growth inhibition was 13.7%.

In the case of `CCN(CC)CCNc1ccc(C)c2oc3ccc(O)cc3c(=O)c12`, the growth inhibition was 81.7% (active).

On to `CN(C)CC1CCc2c(ccc3ccccc23)C1=O` (stereo not drawn), for which the growth inhibition was 58.8%.

As for `C[C@]12CCC(=O)C=C1CC[C@@H]1[C@@H]2[C@@H](O)C[C@@]2(C)[C@H]1CC[C@]2(O)C(=O)COC(=O)CCC1CCCC1`, the growth inhibition was 77.2% (active).

Turning to `O=C(CSc1nnc(Cc2ccccc2)o1)Nc1ccc(Cl)cc1[N+](=O)[O-]`, the growth inhibition is 15.1%.

Take `Cc1cccc2c1Oc1ccccc1C2N1C(=O)/C(=C/c2ccccc2Cl)SC1=S` (stereo not drawn): the growth inhibition is 12.6%.

The nature of the next test: NCI Yeast Anticancer Drug Screen. Data for the mlh1 rad18 strain (AID 175). The settings on record: S. cerevisiae mlh1 rad18 strain growth inhibition; at 5.0 µM (retest, dose inferred, filed as 0.5); hits give high values. Summed up: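 Growth inhibition of the yeast strain was measured after compound exposure and expressed relative to vehicle-treated controls. The strain carries defined defects in DNA damage repair.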
In the case of `Cc1cn(C2CC(Br)C(COC(c3ccccc3)(c3ccccc3)c3ccccc3)O2)c(=O)[nH]c1=O` (stereo not drawn), the growth inhibition is 8%.

For the molecule `CC1CCN(CCOC(=O)C(c2ccccc2)C2C=CCCC2)C1` (stereo not drawn), the growth inhibition is 14%.

Regarding `C=CC(c1ccccc1)[C@@]1(OC(C)=O)C(=O)C(=O)OC1C1COC(C)(C)O1` (stereo partly drawn), the growth inhibition is 81% (active).

Take `CC(C)S(=O)(=O)ON1C(=O)c2ccc(N(C)C)cc2C1=O`: the growth inhibition is 16%.

`CCCC(Sc1ccccc1)c1ccccc1NC(C)=O` (stereo not drawn): the growth inhibition was 2%.

For the molecule `Oc1c(C(Nc2ccccn2)c2ccccc2)ccc2cccnc12` (stereo not drawn), the growth inhibition is 7%.

For `CC(=O)NC1=C(Cl)C(=O)c2ccccc2C1=O`, the growth inhibition was 96% (active).

On to `CC1OC(c2ccc3c(c2)OCO3)OC1C` (stereo not drawn), for which the growth inhibition was 2%.

Consider `CN(C)CC(CN1CCCC1)C(=O)c1ccccc1` (stereo not drawn), for which the growth inhibition is 15%.

For the molecule `O=S(=O)(O)c1ccc2c(c1)C1C(C3C2C2(Cl)C(Cl)=C(Cl)C3(Cl)C2(Cl)Cl)C2(Cl)C(Cl)=C(Cl)C1(Cl)C2(Cl)Cl` (stereo not drawn), the growth inhibition is 23%.

Regarding `Cc1cc(Cl)nc2ccc(Cc3ccc4nc(Cl)cc(C)c4c3)cc12`, the growth inhibition was 0%.

Consider `CC1CCC2(C)C(CC=C(C=O)C2(O)C=O)C12CO2` (stereo not drawn), for which the growth inhibition is 99% (active).

In the case of `Cc1c(C)c(C)c(C(=O)c2ccccc2C(=O)NCCSC(C)(C)C)c(C)c1C`, the growth inhibition is 47%.

Consider `O=[N+]([O-])C(=C1Nc2ccccc2N1)C(Cl)=C(Cl)Cl`, for which the growth inhibition is 15%.

For the molecule `CCCCNc1ccc(C(=O)OC2CCN(C)CC2)c(Cl)c1`, the growth inhibition was 99% (active).

As to `CC(C)(C)OC(=O)c1ccc(NCC2=C(Br)C(=O)C=CC2=O)cc1`, the growth inhibition is 14%.

`N#CC(c1ccc(Cl)cc1)c1ccc([N+](=O)[O-])cc1` (stereo not drawn): the growth inhibition is -5%.

For `O=C(CC(=O)c1ccccc1NC1=Cc2ccccc2C(=O)C1=O)C(=O)NC1=C(Cl)C(=O)c2ccccc2C1=O`, the growth inhibition was 37%.

`O=S(=O)(Nc1ccc2c3c(cccc13)C=C2)c1ccccc1`: the growth inhibition was -2%.

On to `CC(=O)c1cccc(NC(=O)C(=O)NNc2n[nH]c(=S)n2N)c1`, for which the growth inhibition is 19%.

Take `Nc1ncc(C(=O)c2ccccc2)cc1[N+](=O)[O-]`: the growth inhibition is -138%.

On to `COc1ccc2cc(C3CCCC3(C)CC(=O)O)ccc2c1` (stereo not drawn), for which the growth inhibition is 1%.

For the molecule `CNc1ccc(N=O)cc1`, the growth inhibition is 19%.

`S=c1sc2nc(Cl)nc(Cl)c2s1`: the growth inhibition is 99% (active).

Turning to `CC(=O)O/C=C1\c2ccccc2CCC1c1ccc2ccccc2c1` (stereo not drawn), the growth inhibition was 9%.

Take `CC1(C)C2CCC(C2)C1OC(=O)c1ccccc1C(=O)O` (stereo not drawn): the growth inhibition was -21%.

With `Cc1cc(=O)oc2c3c(ccc12)OC(c1ccc(Br)cc1)CC3=O` (stereo not drawn), the growth inhibition is 22%.

Consider `Cc1cc(N(CCOS(C)(=O)=O)CCOS(C)(=O)=O)ccc1C=Nc1cccc(Cl)c1`, for which the growth inhibition is 24%.

As for `CN(C)CCOc1cc2c(c3ccccc13)-c1ccccc1C2O` (stereo not drawn), the growth inhibition is 7%.

For the molecule `NC(=S)C(=Nc1ccccc1F)Nc1ccccc1F`, the growth inhibition is 20%.

Consider `CCCCOc1ccc(NC(=S)Nc2ccc(OCCN(CC)CC)cc2)cc1`, for which the growth inhibition was 35%.

On to `CC1CCN(CC(=O)N2c3ccccc3Sc3cc4ccccc4cc32)CC1`, for which the growth inhibition was -4%.

`CC(C)C1COC(c2ccc3ccccc3c2-c2c(O[Si](C)(C)C(C)(C)C)ccc3ccccc23)=N1` (stereo not drawn): the growth inhibition was 4%.

As to `CN(C)c1ccc(/C=C(\C#N)c2cccc(Cl)c2)cc1`, the growth inhibition is -3%.

With `CCN(CC)CCNc1ccc(C)c2oc3ccc(O)cc3c(=O)c12`, the growth inhibition is -1%.

Regarding `CN(C)CC1CCc2c(ccc3ccccc23)C1=O` (stereo not drawn), the growth inhibition is 40%.

As to `C[C@]12CCC(=O)C=C1CC[C@@H]1[C@@H]2[C@@H](O)C[C@@]2(C)[C@H]1CC[C@]2(O)C(=O)COC(=O)CCC1CCCC1`, the growth inhibition was 75% (active).

Consider `O=C(CSc1nnc(Cc2ccccc2)o1)Nc1ccc(Cl)cc1[N+](=O)[O-]`, for which the growth inhibition was 4%.

Regarding `Cc1cccc2c1Oc1ccccc1C2N1C(=O)/C(=C/c2ccccc2Cl)SC1=S` (stereo not drawn), the growth inhibition is 99% (active).

(Values after PubChem BioAssay (NCI).)
